28 targets from the supplement of paper PMC10382584, “Macrocyclization of linear molecules by deep learning to facilitate macrocyclic drug candidates discovery” (Nature Communications, 2023) can be followed below.

Sequence of UniProt O96013 (O96013 whole entry, looked up): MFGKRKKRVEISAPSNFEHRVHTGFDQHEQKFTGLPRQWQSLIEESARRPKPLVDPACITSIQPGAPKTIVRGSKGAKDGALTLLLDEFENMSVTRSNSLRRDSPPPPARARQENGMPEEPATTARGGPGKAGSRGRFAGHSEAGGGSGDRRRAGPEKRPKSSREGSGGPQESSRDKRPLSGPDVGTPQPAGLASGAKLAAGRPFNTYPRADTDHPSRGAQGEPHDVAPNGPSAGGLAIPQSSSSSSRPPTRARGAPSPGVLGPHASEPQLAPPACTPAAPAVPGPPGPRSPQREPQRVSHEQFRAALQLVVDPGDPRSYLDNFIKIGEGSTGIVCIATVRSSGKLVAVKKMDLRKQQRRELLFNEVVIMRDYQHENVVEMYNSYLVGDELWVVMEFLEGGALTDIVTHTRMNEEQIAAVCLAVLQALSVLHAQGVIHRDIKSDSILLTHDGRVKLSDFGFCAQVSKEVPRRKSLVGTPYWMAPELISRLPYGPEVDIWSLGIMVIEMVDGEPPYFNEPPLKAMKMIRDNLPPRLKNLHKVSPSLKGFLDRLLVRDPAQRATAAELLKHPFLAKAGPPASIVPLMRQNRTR
Sequence of UniProt Q96BR1 (Q96BR1 whole entry): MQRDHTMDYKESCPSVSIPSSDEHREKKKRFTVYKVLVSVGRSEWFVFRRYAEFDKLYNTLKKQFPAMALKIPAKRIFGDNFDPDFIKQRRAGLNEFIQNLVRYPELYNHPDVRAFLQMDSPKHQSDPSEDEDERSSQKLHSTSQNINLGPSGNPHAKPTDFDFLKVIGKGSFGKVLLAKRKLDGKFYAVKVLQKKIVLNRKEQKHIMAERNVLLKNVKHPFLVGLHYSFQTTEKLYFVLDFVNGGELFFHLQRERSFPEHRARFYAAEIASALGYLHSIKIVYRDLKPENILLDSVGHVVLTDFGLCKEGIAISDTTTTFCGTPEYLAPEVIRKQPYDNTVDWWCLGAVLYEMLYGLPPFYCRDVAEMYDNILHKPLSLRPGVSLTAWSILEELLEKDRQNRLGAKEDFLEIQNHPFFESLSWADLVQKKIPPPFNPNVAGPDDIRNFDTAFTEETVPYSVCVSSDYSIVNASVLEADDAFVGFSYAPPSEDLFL
Sequence of UniProt Q6P2M8 (Q6P2M8 whole entry): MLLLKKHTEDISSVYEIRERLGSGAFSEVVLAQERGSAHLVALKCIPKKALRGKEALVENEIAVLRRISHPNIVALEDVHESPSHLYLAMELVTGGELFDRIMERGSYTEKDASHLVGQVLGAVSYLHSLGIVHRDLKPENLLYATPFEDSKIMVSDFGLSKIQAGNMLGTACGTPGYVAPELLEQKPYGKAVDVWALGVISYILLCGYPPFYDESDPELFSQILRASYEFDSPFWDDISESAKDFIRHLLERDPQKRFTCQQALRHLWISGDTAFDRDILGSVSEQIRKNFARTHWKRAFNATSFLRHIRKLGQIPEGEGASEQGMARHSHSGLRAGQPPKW
Sequence of UniProt P07948 (P07948 whole entry, looked up): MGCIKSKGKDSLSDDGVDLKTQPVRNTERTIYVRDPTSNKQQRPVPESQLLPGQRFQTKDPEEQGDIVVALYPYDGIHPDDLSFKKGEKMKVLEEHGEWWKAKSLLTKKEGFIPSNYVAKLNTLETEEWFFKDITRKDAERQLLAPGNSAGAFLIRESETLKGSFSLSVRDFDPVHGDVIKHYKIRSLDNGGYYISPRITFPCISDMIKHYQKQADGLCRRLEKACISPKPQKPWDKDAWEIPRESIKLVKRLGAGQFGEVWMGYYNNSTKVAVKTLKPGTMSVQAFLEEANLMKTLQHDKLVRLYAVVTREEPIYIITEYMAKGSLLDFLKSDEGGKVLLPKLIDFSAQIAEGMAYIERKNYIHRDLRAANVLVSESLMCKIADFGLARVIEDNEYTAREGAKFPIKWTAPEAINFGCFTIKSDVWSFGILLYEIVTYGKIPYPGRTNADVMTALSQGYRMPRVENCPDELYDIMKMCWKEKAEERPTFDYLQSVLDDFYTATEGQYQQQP
Sequence of UniProt Q9H2K8 (Q9H2K8 whole entry): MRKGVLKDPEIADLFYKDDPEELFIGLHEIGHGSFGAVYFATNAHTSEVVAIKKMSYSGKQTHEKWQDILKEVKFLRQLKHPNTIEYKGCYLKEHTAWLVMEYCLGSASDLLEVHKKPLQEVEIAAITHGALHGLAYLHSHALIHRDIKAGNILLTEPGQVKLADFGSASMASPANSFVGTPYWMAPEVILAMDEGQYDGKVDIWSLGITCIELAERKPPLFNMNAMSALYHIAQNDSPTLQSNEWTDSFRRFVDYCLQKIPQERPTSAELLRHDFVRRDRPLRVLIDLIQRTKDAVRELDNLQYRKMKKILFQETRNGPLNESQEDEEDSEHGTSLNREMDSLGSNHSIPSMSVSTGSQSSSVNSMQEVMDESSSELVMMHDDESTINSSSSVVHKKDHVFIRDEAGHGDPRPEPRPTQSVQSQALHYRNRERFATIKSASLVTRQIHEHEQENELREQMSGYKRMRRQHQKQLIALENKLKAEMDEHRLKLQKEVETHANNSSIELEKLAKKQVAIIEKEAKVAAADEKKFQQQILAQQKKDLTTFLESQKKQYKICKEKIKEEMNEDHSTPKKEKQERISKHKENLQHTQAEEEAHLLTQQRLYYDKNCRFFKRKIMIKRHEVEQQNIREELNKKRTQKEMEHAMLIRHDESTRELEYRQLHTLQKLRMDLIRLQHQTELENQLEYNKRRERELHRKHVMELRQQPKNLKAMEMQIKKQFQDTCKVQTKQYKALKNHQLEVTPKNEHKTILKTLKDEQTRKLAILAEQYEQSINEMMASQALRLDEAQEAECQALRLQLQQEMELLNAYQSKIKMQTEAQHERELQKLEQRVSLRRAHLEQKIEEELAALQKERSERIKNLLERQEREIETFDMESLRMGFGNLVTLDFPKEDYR
Sequence of UniProt P11802 (P11802 whole entry, looked up): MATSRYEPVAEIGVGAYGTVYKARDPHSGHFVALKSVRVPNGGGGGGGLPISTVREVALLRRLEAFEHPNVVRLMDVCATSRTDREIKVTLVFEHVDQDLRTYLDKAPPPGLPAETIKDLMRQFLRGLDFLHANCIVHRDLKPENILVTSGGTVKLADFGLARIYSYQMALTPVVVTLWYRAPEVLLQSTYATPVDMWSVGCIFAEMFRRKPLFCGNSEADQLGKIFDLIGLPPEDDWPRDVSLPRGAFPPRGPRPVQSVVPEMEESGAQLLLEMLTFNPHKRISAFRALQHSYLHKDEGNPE
Sequence of UniProt Q96Q40 (Q96Q40 whole entry): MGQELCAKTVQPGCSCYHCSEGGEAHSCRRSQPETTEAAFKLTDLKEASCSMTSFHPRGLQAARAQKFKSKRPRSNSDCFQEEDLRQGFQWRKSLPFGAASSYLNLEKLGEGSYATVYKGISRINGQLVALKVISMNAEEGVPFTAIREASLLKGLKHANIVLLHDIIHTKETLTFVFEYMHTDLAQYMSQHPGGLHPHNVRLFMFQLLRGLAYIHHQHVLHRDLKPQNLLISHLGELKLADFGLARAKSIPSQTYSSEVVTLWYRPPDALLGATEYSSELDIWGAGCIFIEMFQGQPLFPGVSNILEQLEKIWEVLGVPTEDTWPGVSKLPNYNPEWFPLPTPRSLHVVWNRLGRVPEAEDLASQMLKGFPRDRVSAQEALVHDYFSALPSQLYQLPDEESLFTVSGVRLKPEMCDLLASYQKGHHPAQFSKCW
Sequence of UniProt P17948 (P17948 whole entry): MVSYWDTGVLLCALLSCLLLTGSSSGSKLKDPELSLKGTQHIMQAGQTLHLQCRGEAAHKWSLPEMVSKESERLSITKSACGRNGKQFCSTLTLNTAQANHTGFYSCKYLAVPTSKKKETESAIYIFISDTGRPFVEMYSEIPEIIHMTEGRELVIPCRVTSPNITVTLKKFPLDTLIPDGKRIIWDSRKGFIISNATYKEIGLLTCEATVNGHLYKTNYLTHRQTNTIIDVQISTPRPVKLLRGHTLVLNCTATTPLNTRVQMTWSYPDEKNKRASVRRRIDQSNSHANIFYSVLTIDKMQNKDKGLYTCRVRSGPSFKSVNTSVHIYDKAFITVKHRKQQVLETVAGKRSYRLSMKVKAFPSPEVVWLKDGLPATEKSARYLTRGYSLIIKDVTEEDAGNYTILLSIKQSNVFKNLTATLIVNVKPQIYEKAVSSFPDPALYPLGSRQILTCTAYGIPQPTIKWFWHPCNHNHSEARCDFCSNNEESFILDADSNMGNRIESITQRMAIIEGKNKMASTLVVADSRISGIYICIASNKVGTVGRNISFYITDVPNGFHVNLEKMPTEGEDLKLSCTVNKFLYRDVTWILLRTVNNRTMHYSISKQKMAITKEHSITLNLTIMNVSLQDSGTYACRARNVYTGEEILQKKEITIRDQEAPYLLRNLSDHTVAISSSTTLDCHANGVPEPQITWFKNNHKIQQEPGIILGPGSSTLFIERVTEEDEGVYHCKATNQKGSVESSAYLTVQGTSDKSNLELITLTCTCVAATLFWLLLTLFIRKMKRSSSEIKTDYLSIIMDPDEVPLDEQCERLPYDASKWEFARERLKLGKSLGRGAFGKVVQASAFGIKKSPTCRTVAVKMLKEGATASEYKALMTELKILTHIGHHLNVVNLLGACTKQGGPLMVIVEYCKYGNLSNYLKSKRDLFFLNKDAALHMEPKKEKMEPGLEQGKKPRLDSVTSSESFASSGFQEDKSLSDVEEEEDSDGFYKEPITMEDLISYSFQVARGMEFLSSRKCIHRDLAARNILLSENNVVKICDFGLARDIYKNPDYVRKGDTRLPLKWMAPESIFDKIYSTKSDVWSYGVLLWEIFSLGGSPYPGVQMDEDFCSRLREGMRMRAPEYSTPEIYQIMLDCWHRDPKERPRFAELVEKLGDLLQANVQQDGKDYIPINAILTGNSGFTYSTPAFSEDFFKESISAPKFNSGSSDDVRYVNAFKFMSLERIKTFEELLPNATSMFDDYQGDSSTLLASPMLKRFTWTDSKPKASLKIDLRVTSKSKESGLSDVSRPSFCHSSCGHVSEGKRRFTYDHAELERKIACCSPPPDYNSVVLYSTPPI

Compound in this assay: Cc1cnc(Nc2ccc(OCCN3CCCC3)cc2)nc1Nc1cccc(S(=O)(=O)NC(C)(C)C)c1 [Fedratinib]
The assay is described as follows: percent of DMSO control binding (KINOMEscan); higher = weaker binding / less inhibition; extreme values may be limits of the assay. As to conditions: concentration: 100 nM.
Turning to BRAF(V600E), the “percent of DMSO control binding” value is 95%.

Turning to PRKCH, the “percent of DMSO control binding” value came to 100%.

Take “RPS6KA5(Kin.Dom.1-N-terminal) (UniProt O75582)”: the “percent of DMSO control binding” value was 100%.

On to “RPS6KA4(Kin.Dom.1-N-terminal) (UniProt O75676)”, for which the “percent of DMSO control binding” value came out at 100%.

Regarding “RPS6KA5(Kin.Dom.2-C-terminal) (UniProt O75582)”, the “percent of DMSO control binding” value came to 97%.

Consider LATS2 (UniProt Q9NRM7), for which the “percent of DMSO control binding” value is 89%.

With PAK4 (UniProt O96013), the “percent of DMSO control binding” value was 100%.

As for EGFR(S752-I759del) (UniProt P00533), the “percent of DMSO control binding” value came to 88%.

For WNK1 (UniProt Q9H4A3), the “percent of DMSO control binding” value worked out at 100%.

On to LYN (UniProt P07948), for which the “percent of DMSO control binding” value turned out to be 100%.

SGK3 (UniProt Q96BR1): the “percent of DMSO control binding” value was 91%.

Take MEK2 (UniProt P36507): the “percent of DMSO control binding” value is 66%.

As to CAMK1B (UniProt Q6P2M8), the “percent of DMSO control binding” value came out at 66%.

In the case of PAK7 (UniProt Q9P286), the “percent of DMSO control binding” value amounted to 100%.

Consider FLT1 (UniProt P17948), for which the “percent of DMSO control binding” value turned out to be 100%.

On to INSRR (UniProt P14616), for which the “percent of DMSO control binding” value worked out at 100%.

Regarding ACVR2A (UniProt P27037), the “percent of DMSO control binding” value amounted to 100%.

For ERBB4 (UniProt Q15303), the “percent of DMSO control binding” value was found to be 100%.

Take EGFR(G719C) (UniProt P00533): the “percent of DMSO control binding” value was 100%.

Consider CDK4-cyclinD3 (UniProt P11802), for which the “percent of DMSO control binding” value came out at 90%.

Regarding TAOK3 (UniProt Q9H2K8), the “percent of DMSO control binding” value came out at 60%.

With SRMS (UniProt Q9H3Y6), the “percent of DMSO control binding” value worked out at 70%.

As to PFTAIRE2 (UniProt Q96Q40), the “percent of DMSO control binding” value was found to be 100%.

Take BMPR2 (UniProt Q13873): the “percent of DMSO control binding” value is 68%.

PFPK5(P.falciparum): the “percent of DMSO control binding” value was found to be 100%.

Consider MTOR (UniProt P42345), for which the “percent of DMSO control binding” value was found to be 87%.

In the case of p38-alpha (UniProt Q16539), the “percent of DMSO control binding” value amounted to 78%.

Regarding PFTK1 (UniProt O94921), the “percent of DMSO control binding” value came to 100%.
